Assay outcomes from PubChem.
HepG2 tox: qHTS for Inhibitors of TGF-b: Cytotox Counterscreen. HepG2 CAGA-GFP viability, ATP luminescence, 18 h. hit rate 0.76% among 410,000. Potency, µM (titrated, usually from 46.1 µM), inactives show at the top dose activity change, negative = cytotoxicity, usual class: cytotoxic; further: potency means the concentration at half of the fitted maximal effect
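HepG2 CAGA-GFP cells (1000/well, DMEM with 1% FBS) received compound, then TGF-beta at 500 pg/mL final, and were incubated 18 hours at 37 degrees C. Viability was read by CellTiter-Glo luminescence. Media-only wells were set as complete cell-killing and DMSO as no toxicity.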
TDP1 cell CPT: qHTS for Inhibitors of human tyrosyl-DNA phosphodiesterase 1 (TDP1): qHTS in cells in presence of CPT; chicken DT40 Tdp1-/-;hTDP1 cells + 20 nM CPT, ATP luminescence, 48 h; Potency, µM (titrated, usually from 46.2 µM), for inactives: at the top dose activity change, negative = growth inhibition, most hits filed as inhibitors; hit rate 12% among 420,000; further: potency means the concentration at half of the fitted maximal effect; on the % scale 0 is the no-effect control and ±100 the full control effect; nearly all actives have a fitted effect of over 55% in size
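Chicken DT40 Tdp1-/- cells complemented with human TDP1, 400 cells/well, exposed to compounds plus 20 nM camptothecin for at least 48 h at 37 C; viability read as ATP content by CellTiter-Glo luminescence.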
DT40 TDP1 no CPT: qHTS for Inhibitors of human tyrosyl-DNA phosphodiesterase 1 (TDP1): qHTS in cells in absence of CPT; DT40 Tdp1-/- hTDP1 cells, no CPT, ATP luminescence, 48 h; Potency, µM (highest dose often 46.2 µM), inactives show top-dose activity change, negative = growth inhibition, most hits filed as inhibitors; hit rate 15% among 420,000; further: potency means the concentration at half of the fitted maximal effect; on the % scale 0 is the no-effect control and ±100 the full control effect; nearly all actives have a fitted effect of over 55% in size
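DT40 Tdp1-/-;hTDP1 cells, no CPT (DMSO vehicle only), 400 cells/well; compounds pin-transferred; ≥48 hr, 37 °C; CellTiter-Glo 30 min RT dark, luminescence read.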
S-ASM inh: Inhibitors of Secretory Acid Sphingomyelinase (S-ASM): qHTS | Potency, µM (titrated, usually from 57.5 µM), inactives show at the top dose activity change, negative = inhibition, usual class: inhibitors | hit rate 0.006% among 340,000 | Sphingomyelin phosphodiesterase (Homo sapiens), P17405 | placental ASM, HMU-PC fluorogenic substrate, 60 min; further: potency means the concentration at half of the fitted maximal effect
Target sequence (P17405 47-631 limits assumed): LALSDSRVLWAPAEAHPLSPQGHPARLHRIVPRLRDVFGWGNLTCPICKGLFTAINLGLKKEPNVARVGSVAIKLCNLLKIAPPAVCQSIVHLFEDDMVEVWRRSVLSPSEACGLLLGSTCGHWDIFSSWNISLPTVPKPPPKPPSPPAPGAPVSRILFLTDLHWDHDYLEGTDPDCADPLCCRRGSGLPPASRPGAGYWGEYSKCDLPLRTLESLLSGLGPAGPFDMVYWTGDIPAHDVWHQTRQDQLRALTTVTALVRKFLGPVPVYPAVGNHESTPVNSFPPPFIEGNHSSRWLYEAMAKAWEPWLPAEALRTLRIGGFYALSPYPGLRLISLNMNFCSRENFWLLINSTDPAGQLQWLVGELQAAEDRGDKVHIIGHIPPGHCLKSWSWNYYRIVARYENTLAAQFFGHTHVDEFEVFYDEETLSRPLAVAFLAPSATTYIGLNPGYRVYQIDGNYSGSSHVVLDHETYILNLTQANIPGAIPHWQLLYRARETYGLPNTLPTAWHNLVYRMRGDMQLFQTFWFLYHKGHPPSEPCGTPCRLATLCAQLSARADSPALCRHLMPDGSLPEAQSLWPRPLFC
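Human placenta-derived ASM preincubated with compound 10 min at room temperature, then reacted with 9 uM (final) fluorogenic HMU-PC substrate for 60 min at 37 C. Stop solution raises pH to 10; fluorescence read at Ex 386/Em 447 nm.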
IL-1B inflam inh: qHTS for Inhibitors of Inflammasome Signaling: IL-1-beta AlphaLISA Primary Screen; THP-1 LPS/ATP IL-1B secretion, AlphaLISA, 16 h; active compounds read low; activity change, % at 57.5 µM; hit rate 4.7% among 360,000; in the data active means activity change below about -50%; inconclusive means mostly about -30% to -49%; further: on the % scale 0 is the no-effect control and ±100 the full control effect
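Secreted IL-1B measured by AlphaLISA bead assay after 16 h compound exposure of THP-1 cells; compounds (final up to 57.5 uM) added 1 h before LPS (250 ng/mL) and ATP (1.25 mM) stimulation; lower signal means less secretion.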
TGFb SMAD3 inh: qHTS for Inhibitors of TGF-b; HepG2 CAGA-GFP TGF-b/SMAD3 reporter, GFP fluorescence, 18 h; TGF-beta stimulated, 500 pg/mL final; Potency, µM (top dose mostly 46.1 µM), for inactives: top-dose activity, negative = inhibition, usual class: inhibitors; hit rate 1.2% among 410,000; further: potency means the concentration at half of the fitted maximal effect; on the % scale 0 is the no-effect control and ±100 the full control effect; nearly all actives have a fitted effect of over 65% in size
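TGF-beta reporter screen: HEPG2 CAGA-GFP, 1% FBS, 500 pg/mL TGF-beta final, 18 h; per-cell GFP summed per well; curves fitted and categorized by class.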
* = called active by the depositor; i = inactive; ? = inconclusive; / = not tested or not shown; ! = not active in a repeat; [ ] = dose if it differs, or a comment. Only some compounds are listed: those with a hit (about 19% of all), similar ones and a draw of the others. Unless noted, the call rests on the fitted dose curve; in most records, active means well fitted curve in the direction sought with a large enough effect; inconclusive means small, poorly fitted or top-dose-only effect, or another doubt; inactive means no such curve, though single readings can be large; an effect the other way counts as inactive or inconclusive.

SMILES	HepG2 tox	TDP1 cell CPT	DT40 TDP1 no CPT	S-ASM inh	IL-1B inflam inh	TGFb SMAD3 inh
COc1ccc(/C=C(\C#N)c2cc(OC)c(OC)cc2[N+](=O)[O-])cc1	10.1%	-23.1%	-23.2%	12.3%	23.0	10.3%
Cn1c(CCN2CCCCC2)nc2cc(NC(=O)COc3ccc([N+](=O)[O-])cc3)ccc21	-13.0%	-29.0%	18.4µM*	-4.8%	?	-0.6%
CCOc1ccc(N(CC(=O)NC(C)C)C(=O)CCC(=O)Nc2ccccn2)cc1	23.4%	3.0%	1.5%	4.0%	-5.1	16.7%
O=Cc1c(Sc2ccccn2)nc2ccccn2c1=O	-8.6%	?	?	0.0%	-86.1*	-12.7%
O=C(NCc1ccccc1)C1Cc2c(-c3cccc(F)c3)ccnc2O1 (stereo not given)	-11.8%	0.92µM*	0.92µM*	/	74.2	?
Cc1ccc(CNC(=O)c2cccc(-n3cnc4cccnc43)c2)cc1	5.5%	?	?	/	/	?
O=c1c2cc(Cl)ccc2[nH]c(=S)n1Cc1ccccn1	-57.1%	18.4µM*	?	0.9%	23.0	?
CSCCC(C(=O)Nc1c(C)cccc1C)n1c(-c2ccc(C(F)(F)F)cc2)nc2ccccc21 (stereo not given)	/	-4.9%	6.0%	/	39.8	/
CCCCC(=O)N(C)c1c(CC)nc2c(OCc3ccccc3C)cccn12	-21.0%	29.1µM*	29.1µM*	/	-22.4	-23.7%
CC(C)(C)OC(=O)N1CCC[C@H]1c1nnc(SCc2ccc(Cl)cc2)o1	-57.6%	?	20.6µM*	2.1%	?	?
CC(CCc1ccccc1)NC(=O)CN(C)Cc1ccccc1F (stereo not given)	-11.9%	?	?	0.0%	-73.9*	-4.2%
CC(CC(=O)O)CC(=O)Nc1nncs1 (stereo not given)	4.7%	-9.9%	2.3%	2.0%	-8.3	2.8%
CCN(CC)CCn1c(=S)[nH]c2ccc(Cl)cc2c1=O	-17.2%	-1.2%	-18.6%	-2.9%	-9.7	?
CC(=O)N1CCN(S(=O)(=O)c2cccc(C(=O)NNC(=O)COc3ccc(F)cc3)c2)CC1	-27.4%	-0.9%	-3.5%	-1.0%	72.9	-27.4%
COC[C@H]1CCCN1c1ccc2c(c1)O[C@H](COCc1ccccc1)CN([C@H](C)c1ccccc1)S2(=O)=O	/	?	18.4µM*	/	48.9	/
Cc1ccc(N2CC(C(=O)NCCS(=O)(=O)N3CCN(c4ccccc4F)CC3)CC2=O)cc1 (stereo not given)	2.0%	14.6µM*!	?	-1.8%	-4.5	?
COc1ccc(C2CC(c3ccncc3)=NN2c2ccc(S(N)(=O)=O)cc2)cc1 (stereo not given)	-46.7%	-14.7%	-4.2%	i	-1.8	16.5%
CCc1nnc(SCC(=O)Nc2ccc(OC)c(OC)c2)c2cc3occc3n12	-20.2%	-1.4%	-22.5%	/	/	6.6%
CCN1C(=O)[C@H]2[C@@H](c3ccc(-c4ccc(C(C)=O)cc4)c(OC)c3)N3CCCC[C@@]3(C(=O)OC)[C@H]2C1=O	-19.9%	23.1µM*	16.4µM*	-13.3%	-13.9	-21.9%
COC(=O)[C@@]1(Cc2ccccc2)[C@H]2C(=O)N(C)C(=O)[C@H]2[C@H]2CN=C(SCc3ccccc3)N21	-39.7%	14.6µM*	?	0.9%	3.7	-12.1%
COc1ccc(/C=C/c2c([N+](=O)[O-])c(=O)n(C)c(=O)n2C)c(OC)c1	-9.0%	11.9%	-26.3%	-6.8%	-27.7	-20.7%
O=C(O)c1cc([N+](=O)[O-])c(Sc2nc3ccccc3[nH]2)c([N+](=O)[O-])c1	15.5%	-18.2%	-15.3%	1.0%	-7.3	2.5%
CC(OC(=O)CCOc1ccccc1)C(=O)Nc1ccc(Cl)cn1 (stereo not given)	-30.9%	-1.2%	-1.6%	-6.5%	-17.0	-13.0%
Cc1cc(C(=O)N/N=C/c2ccc([N+](=O)[O-])s2)n[nH]1	17.8µM*	5.8µM*	5.17µM*	-8.7%	-5.6	11.2µM*
COc1ccc2c(C)nc(N/C(N)=N/S(=O)(=O)c3ccc(C)cc3)nc2c1	-16.2%	?	?	-11.2%	?	-25.6%
SMILES	HepG2 tox	TDP1 cell CPT	DT40 TDP1 no CPT	S-ASM inh	IL-1B inflam inh	TGFb SMAD3 inh
Cc1ccc(-c2nnc(N3CCC(C)CC3)c3ccccc23)cc1	-26.6%	13µM*	8.2µM*	-0.6%	-14.2	?
COc1cccc(Cc2nc3ccccc3nc2SCC(=O)N2CCN(c3ccccc3)CC2)c1	-19.9%	?	23.1µM*	/	/	-1.9%
Oc1ccc(CN2CCN(Cc3ccccc3)CC2)c2cccnc12	-55.4%	20.6µM*	?	4.4%	98.5	?
CCCCCc1c(C)nc(Nc2nc(C)c3cc(OC)ccc3n2)[nH]c1=O	4.6%	13µM*	16.4µM*	-13.0%	-22.2	2.3%
COc1ccccc1C(=O)N1CC(=O)Nc2ccc(C)cc2C1c1ccc(F)cc1 (stereo not given)	-35.1%	-8.7%	-20.0%	0.4%	-9.6	0.0%
Cc1nc2ccc(N=NC3=C(O)CC(C)(C)CC3=O)cc2s1	7.6%	-7.0%	?	-2.5%	52.0	?
Cc1ccc(S(=O)(=O)Nc2nc3ccccc3nc2Nc2cccc(S(=O)(=O)N3CCCC3)c2)cc1	-42.5%	?	?	298.6%	33.0	42.5%
CCOC(=O)c1ccc(NC(=O)C2CCCN(S(=O)(=O)c3ccc(F)cc3)C2)cc1 (stereo not given)	-1.6%	?	23.1µM*	-7.5%	-64.3*	-9.7%
Cc1ncc2c(c1CNC(=O)c1ccc3c(c1)OCO3)CCN(C(=O)c1cnsn1)C2	/	6.3%[9.04 µM]	-1.7%	/	/	/
Cc1cc(C)nc(N(C#N)CCOc2ccc(Cl)cc2)n1	-10.3%	2.9%	-24.2%	2.8%	-20.1	0.8%
CCn1cc(/C=N\NC(=O)c2ccc(F)cc2)cn1	2.6%	2.4%	-12.5%	9.6%	10.8	19.1%
COc1ccc2[nH]c3c(c2c1)CCN1C(=O)C(CC(=O)NCC24CC5CC(CC(C5)C2)C4)C[C@H](C(=O)N(C(C)C)C(C)C)[C@@]31C (stereo not given in full)	-50.9%	?	?	-4.1%	-71.8*	11.2µM*
CCc1cccc(N2C(=O)N(Cc3c(F)cccc3Cl)c3ccccc3S2(=O)=O)c1	-7.7%	-28.6%	?	/	/	-14.5%
